# Results from the supplement of paper PMC11417369.
# ± gives the standard deviation of the averaged measurements. In all, about 25,000 sequences were measured (“ln(normalized median fluorescence intensity)”: median about 8.9, highest 2% from about 10 on). Shown is part of a subset that was picked to be rich in the highest values.
# Tested on: PfAP2-LT AP2 domain (GST-tagged)
# Test: gcPBM binding intensity (ln(normalized median fluorescence intensity)); higher = stronger DNA binding
# Outline: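 Plasmodium falciparum DNA-binding domains carrying a GST tag were expressed in E. coli and applied for 1 h, at about 25 μg on average, to an Agilent 4 × 180k array. The array held primer-extended double-stranded 36-bp intergenic genomic probes together with negative controls, and binding took place in 1× PBS with 1% milk, 0.2 mg/ml BSA, 0.5% salmon testes DNA and 0.03% Triton X-100. An Alexa488 anti-GST antibody detected bound protein, and the array was scanned at 488 nm. Binding intensity is taken as the highest Masliner-normalised natural-log median intensity across replicate spots of either probe orientation.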
row,Sequence,gcPBM binding intensity (ln)
1,AGATCATAATATTATACACACATTATATATCTGTAA [CACACA_site4925],9.14 ± 0.26
2,ATAAATAAATAAGTACATATATATATGTATATATAT [TGCATGCA_negctrl_site223],9.05 ± 0.42
3,TTTATAAACAAATGAACACACAAACATATATATATA [CACACA_site5713],9.33 ± 0.24
4,TCTCATAGTAAACACACACACACACCCACATATATA [CACACA_site5034],9.97 ± 0.071
5,AAAAAAAAAAAAAACACACACACACGCACATATACA [CACACA_site7288],10.1 ± 0.3
6,AATATAAGAAAAATAACACACACATAAACATATATA [CACACA_site8899],9.54 ± 0.35
7,AATATAAGCAAATACACACACACATATATATATATA [CACACA_site3805],10.29 ± 0.035
8,TTGGCATACAGACACACACACACACGCCCACATATA [CACACA_site6425],10.1 ± 0.38
9,AAAATACATAAACACACACACACACCGATATATATA [CACACA_site9186],10.43 ± 0.092
10,AATACATACAGACACACACACACATATAAATAAATA [CACACA_site7642],10.1 ± 0.38
11,CATACATACATACATACACACATACAGATATATATA [CACACA_site4890],9.4 ± 0.38
12,AAATAAAACAGACACACACACACATACACAAAAAAA [CACACA_site7753],10.1 ± 0.22
13,TTGTTTCCGATGAAAGAAAGGAAATTATAATATATC [GTGCAC_negctrl_site516],8.43 ± 0.44
14,AAAGAATACATATATTGTACATATATATATACCGTT [XGTACX_site6250],9.02 ± 0.45
15,GTTACATACATATACACACACATATATATATATATA [CACACA_site901],10.2 ± 0.17
16,AATATACAAATTACAAGTACAAATCAATATTATATG [XGTACX_site7521],8.9 ± 0.42
17,TACATATACAGACACACACACACACCCCCACAAAAA [CACACA_site495],10.45 ± 0.099
18,AGGACAAGGGTTACATGTACATATATATATATATAT [XGTACX_site901],10.2 ± 0.14
19,TATATATATATATTTACACACATTCATATAAATTCA [CACACA_site3532],9.04 ± 0.28
20,GTAGACTGAAACCACACACACATATATATATATATT [CACACA_site605],9.8 ± 0.13
21,TAATAATACCCAAGCACACACACACCCATATATATA [CACACA_site4831],10.1 ± 0.33
22,GTACATACATAAAACACACACATATATATATATATA [CACACA_site1826],10.17 ± 0.071
23,TTTTTTTTTTTTTTTTTTTTTTTCTTTATTTTTTTT [CACACA_negctrl_site703],8.16 ± 0.43
24,ATAAAATACAGATAAACACACATATAAACACCCATA [CACACA_site5381],9.56 ± 0.32

row,Sequence,gcPBM binding intensity (ln)
1,ATATATATTTAAAGATGTACATAATGAAATGGTTAT [XGTACX_site4706],9.01 ± 0.47
2,GACACCCATAAATATACACACGCACAACACAAAATA [CACACA_site8944],9.46 ± 0.38
3,AAAATTATTTTTATGTGTACTTATTTATTATTTATA [XGTACX_site6665],8.79 ± 0.46
4,GATATTATGTGTTTGGTATTTCGATCTTGTCAGGAC [CACACA_negctrl_site426],8.93 ± 0.41
5,TATAATATAAGGATCACACACAAACACCCATATATA [CACACA_site4468],9.56 ± 0.18
6,AGGAAAAAAAAAATGTGTACTTAAAAAAAAAAAATT [XGTACX_site1471],8.51 ± 0.65
7,TATGAAGACACAAATACACACACTCAAAAAAAAAAA [CACACA_site2660],9.41 ± 0.44
8,ATAATTGTTTCTTTCTCCTTTTTATTTCATTTTAAA [CACACA_negctrl_site964],8.68 ± 0.41
9,ATCAGATATATATATTGTACATTTATATATAAATCA [XGTACX_site1960],8.62 ± 0.46
10,AAAATTTATAAAAGCACACAAAATAAAAAAAAATGA [CACACA_site1491],8.88 ± 0.46
11,AAGAAAAGAAACAAAAAAAAAAAGAAATAAAAGGAA [TGCATGCA_negctrl_site171],8.61 ± 0.62
12,TGCAAGGAACAACACACACACACATAAATGTATATA [CACACA_site8149],10.2 ± 0.36
13,TATATATATATAATGTGTACACAAATATATATTATA [XGTACX_site8786],8.8 ± 0.37
14,TAAAAGGATACATATACACACATATATATATATATA [CACACA_site2791],9.72 ± 0.13
15,AAGAACAGATAAAATCGTACGTGAAACATGAACTTG [XGTACX_site7793],9.03 ± 0.48
16,CATACACCCCAACACACACACACACCCATATATAAT [CACACA_site8097],10.3 ± 0.37
17,TAATTTTTCCAACTTTGTACAGATATATTAATAAAA [XGTACX_site7856],8.13 ± 0.35
18,TAATAATCCACAAGCACACACACACCCATATATATA [CACACA_site1267],9.96 ± 0.13
19,TTAAATAGCTGTAATTGTACAAATAAATACATAAAT [XGTACX_site3097],8.82 ± 0.38
20,AAGACACAAAAACACACACACATACATACATACATA [CACACA_site454],9.99 ± 0.31
21,TTTTAAGTTTTTGAATGTACGTAATTTGTAAATTCT [XGTACX_site2448],8.49 ± 0.47
22,AAAAAAAGTAAATGTTGTACTATAATATGTAATATA [XGTACX_site7966],8.63 ± 0.55
23,TTTATTAATAATTATACACACATATAAAATGAATAA [CACACA_site1359],8.58 ± 0.51
24,GTATATATATATATATATATATATATATATATATAT [CACACA_negctrl_site609],9.63 ± 0.042

row,Sequence,gcPBM binding intensity (ln)
1,CATACACAGAAACACACACACATATATACATATATA [CACACA_site1094],9.98 ± 0.24
2,AATACATATAATACAACACACAAGTAATATAAACCT [CACACA_site3597],9.34 ± 0.29
3,AATATAATATAAGGATCACACACAAACACCCATATA [CACACA_site8084],9.77 ± 0.2
4,AATTTTTTTTTTTTTTTTTTTTATATATGTGTGTGT [XGTACX_negctrl_site129],9.32 ± 0.42
5,AAAAAAACATAAAATACACACAACCTTAAGAATGTA [CACACA_site3293],9.12 ± 0.38
6,AAAAAAAGGTAAAATTGTACATACGCACAAAAATAT [XGTACX_site2887],9 ± 0.51
7,AGTATACATATATATACACACACATATATATATATA [CACACA_site7883],9.805 ± 0.064
8,AGGAATATAAAGTGCACACATAATTTGGGGGCAAAA [CACACA_site258],9.25 ± 0.44
9,TACACCCATGGACACACACACACGCATAAAAAAAAA [CACACA_site4933],9.85 ± 0.58
10,TACACAAGCGGACACACACACATATATATATATATA [CACACA_site4832],10.415 ± 0.0071
11,ATATTATAGTTATGAACATGCAAACATTACGAAATA [TGCATGCA_site54],8.76 ± 0.5
12,GTTACACCAACAAACACACACACACCGACACCCAAA [CACACA_site5361],10.1 ± 0.17
13,TATAAAAGTAGACACACACACATATAAATATAAATA [CACACA_site6567],9.66 ± 0.27
14,TAAATACAGACATATACACACATATATATATATATA [CACACA_site4382],9.925 ± 0.0071
15,GCCAAAAGGATATGCACACACACACCCATATATATA [CACACA_site2198],9.94 ± 0.42
16,AAGAAAATAAAAAGGTAAATATGTATAAATAAATAA [TGCATGCA_negctrl_site88],8.71 ± 0.47
17,ATATATATATATATATGTACATATATATATAATTTT [XGTACX_site4146],9.34 ± 0.54
18,CACAGATAAATTAACACACACACACCCATATATATA [CACACA_site3960],10.05 ± 0.071
19,AAAAAAAAAAAAGAACGTACAAATTAATTTATAGAA [XGTACX_site5584],8.73 ± 0.57
20,ACAAGAATACACCACGCACACACACTAGAGAAAAAA [CACACA_site9276],10.1 ± 0.54
21,TATATATAATTATAAGAACACACATATATATATATA [CACACA_site8786],9.46 ± 0.36
22,AAATATATTATATCATATATTAAAGCATATATTAAA [CACACA_negctrl_site1624],8.43 ± 0.42
23,AAAAAAAAAAAAAACACACACATATAAATATAAATA [CACACA_site6972],9.37 ± 0.45
24,ATAGTATACAGACACACACACACACCCATATATATA [CACACA_site1736],10.2 ± 0.29

row,Sequence,gcPBM binding intensity (ln)
1,AAAAAAATATATAAATGTACATATTGTTTAATTAAT [XGTACX_site3794],8.7 ± 0.45
2,AGTGAATATTACGAAACACACAAAAAAATACATTTC [CACACA_site511],9.09 ± 0.38
3,ATAATATGAAATATAACACACATATATAAAAACATT [CACACA_site866],9.11 ± 0.33
4,ATGGACATTTTATAAATCACAATGGATATTTTATAA [CACACA_negctrl_site1830],8.41 ± 0.42
5,TAAACATACCTATACACACACACACGCACACGCACA [CACACA_site6372],10.22 ± 0.042
6,CTTTTTTGTTAAAGTGTGCGCAATAGTTATAGACTT [GTGCAC_site9670],8.87 ± 0.38
7,TAATATCAAACCTATAGTACATAAGGTATAAAAAAG [XGTACX_site3533],8.86 ± 0.44
8,AAAAAAAATCAAATGGGTACTTATTCTTAATAATAT [XGTACX_site3792],8.61 ± 0.33
9,AAAAAAAAAAAAAAAACACACACATATATATAATAT [CACACA_site9038],9.3 ± 0.41
10,CGTTTATTAAACTTGACACACACACCCCCACATATA [CACACA_site8151],9.975 ± 0.064
11,AAAGAAAAAAAAAAAACACACAAAAAAAATCAAAAT [CACACA_site2871],9.04 ± 0.57
12,TACTTGTTATTAACATGTACAAAAAAAAAAAAAATT [XGTACX_site1338],8.46 ± 0.42
13,TTTCCCCCATATAATGAACACACACCCTCCTCATAA [CACACA_site8110],9.84 ± 0.41
14,CGCGCACCCAGACACACACACACACCCATATATATA [CACACA_site2203],9.96 ± 0.25
15,TCCTTTTCTTAATTTAAAAAATATAAAAAAAACGAA [CACACA_negctrl_site1821],7.94 ± 0.34
16,TACATATATAAAAAAACACACACATATATATATATA [CACACA_site8315],9.665 ± 0.021
17,CAACAAAATAAACACACACACACAAACACAAAAAAA [CACACA_site5806],10.2 ± 0.27
18,TACATAAATTAAAACACACACACACCCAAAAAAAAA [CACACA_site2261],9.9 ± 0.22
19,TATATTATAAATTAATGTACGTAATTTTTTTTTTTT [XGTACX_site2500],8.38 ± 0.48
20,AATGTGTAGACACGCACACACAAAAAAATATTTATA [CACACA_site7384],9.59 ± 0.36
21,CATACACAGAAACACACACACATATATATATATATA [CACACA_site4519],10.2 ± 0.3
22,GGTATACTCAAGTATACACACATATATATATATATA [CACACA_site5746],9.64 ± 0.49
23,TTCTATTCAAATGCAAAATTATTAAATAAAAAATAA [GTGCAC_negctrl_site708],8.31 ± 0.43
